Reference: PubChem BioAssay (NCI)
About 79,000 compounds went through this panel and 15% of them were active in at least one assay; those are over-represented in the sample as a whole. A number with no mark means an inactive call. Active and inactive are the calls of the source. Rule as the data show it: active = growth inhibition above about 70%; inactive = the rest.

Columns and labels:
[1] = NCI Yeast Anticancer Drug Screen. Data for the rad50 strain (AID 155);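 also: 0% = growth of vehicle-only cultures of the same strain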; details: S. cerevisiae rad50 strain growth inhibition; at 50.0 µM; active compounds read high
Summary of the method: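 Readout: growth inhibition relative to vehicle-treated cultures. Compound exposure was carried out in a genetically defined yeast strain deficient in DNA damage repair.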

[2] = NCI Yeast Anticancer Drug Screen. Data for the mec2-1 strain (AID 157); details: S. cerevisiae mec2-1 strain, at 50.0 µM, active compounds read high
Summary of the method: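 Readout is yeast growth inhibition, normalised to vehicle-treated controls, in the mec2-1 strain exposed to compound.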

[3] = NCI Yeast Anticancer Drug Screen. Data for the sgs1 mgt1 strain (AID 161);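 also: 0% = growth of cultures given vehicle only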; details: S. cerevisiae sgs1 mgt1 strain, at 50.0 µM, active compounds read high
Summary of the method: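 Compounds are added to genetically altered yeast, and growth is compared with cultures given vehicle alone to give percent inhibition.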

[4] = NCI Yeast Anticancer Drug Screen. Data for the cln2 rad14 strain (AID 165);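 also: 0% = growth equal to vehicle treated cultures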; details: S. cerevisiae cln2 rad14 strain, at 50.0 µM, active compounds read high
Summary of the method: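 Relative to vehicle controls, growth inhibition of compound-treated cln2 rad14 yeast was recorded.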

[5] = NCI Yeast Anticancer Drug Screen. Data for the mlh1 rad18 strain (AID 175); details: S. cerevisiae mlh1 rad18 strain growth inhibition; at 50.0 µM; active compounds read high
Summary of the method: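 Test agents were incubated with a yeast strain of defined genotype (DNA damage repair defect). Inhibition of growth was derived by comparison with vehicle-exposed cultures.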

[6] = NCI Yeast Anticancer Drug Screen. Data for the bub3 strain (AID 167); details: S. cerevisiae bub3 mutant strain, at 50.0 µM, active compounds read high
Summary of the method: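 Readout: yeast growth inhibition, expressed relative to vehicle-only wells. The test organism is a mutant strain from a panel with lesions in DNA repair or checkpoint genes.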

Row | Compound | growth inhibition [1] | growth inhibition [2] | growth inhibition [3] | growth inhibition [4] | growth inhibition [5] | growth inhibition [6]
1 | COC(=O)C(Cc1c[nH]c2ccccc12)NC(=O)C(Cc1cnc[nH]1)NC(=O)C1CCC(=O)N1C(=O)OCc1ccccc1 (stereo not given) | -10.2% | -3.55% | -2% | -2.35% | -5.1% | 
2 | O=C(O)C(CCl)c1ccccc1 (stereo not given) | 7.05% | -3.1% | 0.4% |  | 2.25% | 9.85%
3 | CC(C)(C)c1ccc(P(=O)(O)C(C)(C)C)cc1 | -9.5% | 5.9% | -15.5% |  | 6.95% | 4.15%
4 | C/C=C/c1nc2ccccc2[nH]1 | -11.2% | -2.45% | -3% |  | -0.95% | -6.45%
5 | O=Cc1ccc(O)cn1 | -0.65% | 6.25% | -4.4% |  | -0.75% | 1.75%
6 | O=c1c2cc(-c3ccccc3)sc2nc2n1N=C(c1ccccc1)CS2 | -1.35% | -2.7% | -12.9% |  | -18.6% | -2.85%
7 | CC(=S)NC=C(C(N)=O)C(N)=O | 6.65% | 1.05% | 11.7% |  | -16.5% | -4.2%
8 | COc1cc2c(cc1OC)C[N+]1(C)CCc3cc(OC)c(OC)cc3C1C2 (stereo not given) | -16% | -30.9% | -9.9% |  | -5.55% | -8%
9 | COC(=O)C(C(=O)C(=O)NC1=C(Cl)C(=O)c2ccccc2C1=O)c1csc(-n2nc(-c3ccccc3)cc2-c2ccccc2)n1 (stereo not given) | -0.4% | -26.6% | -14.4% |  | -5.4% | 26.1%
10 | Cc1ccccc1OS(=O)(=O)c1ccc(Br)cc1 | -4.2% | 13.8% | -4.15% |  | -15.8% | 24.8%
11 | CC(C)NC(=O)C1C2C=CC(CC2)C1C(=O)NC(C)C (stereo not given) | 6.2% | 20.1% | 22.6% |  | 10.2% | 11.3%
12 | CCOS(=O)(=O)CC(C)C(C)C (stereo not given) | 4.75% | -17.3% | -7.8% |  | -9.1% | -5.65%
13 | C=C(CC(=O)NN)C(=O)NN | -4.75% | 12.3% | -24.2% |  | 1.25% | -22.5%
14 | CCn1cc(C(=O)CCP(=O)(OC)OC)c2ccccc21 | 7.5% | -22.2% | 3.6% |  | -0.25% | 5.15%
15 | CN(/N=C/c1ccnc2ccccc12)c1ccc([N+](=O)[O-])cc1[N+](=O)[O-] | -31.3% | -10.9% | -19.5% | 8.1% | -12.6% | 
16 | CCc1nc(N)nc(N)c1-c1ccc(Cl)c([N+](=O)[O-])c1 | 4.35% | 4.95% | -8.35% |  | -13.6% | -31.1%
17 | CC(=O)C(N)C(C)C (stereo not given) | 5.4% | -3.7% | 19.2% |  | 7.95% | 1.65%
18 | C=CCOC(OCC=C)C(C)C | -0.5% | -12.2% | -13.9% |  | -3.4% | -23.4%
19 | COC(=O)CCCCC#CCCCCC(=O)OC | 3.25% | 38.6% | -4.65% |  | 12.9% | 12.2%
20 | C=C1C2CCC3(CCC4C5(C)CCCC4(CN(CCO)C5)C3C2)C1O (stereo not given) | -13.6% | -39.9% | -4.45% |  | -1.15% | -13.4%

Row | Compound | growth inhibition [1] | growth inhibition [2] | growth inhibition [3] | growth inhibition [4] | growth inhibition [5] | growth inhibition [6]
21 | CNc1cccc2c1C(=O)c1ccccc1C2=O | 0.55% | -9.95% | 19.4% |  | 17.9% | 3.85%
22 | O=C(N/N=C/c1ccccc1)c1c(F)c(F)c(F)c(F)c1F | -27.6% | 9% | -32.9% |  | 0.6% | 0.6%
23 | COc1ccc(CC2CC(Cc3ccc(OC)c(OC)c3)C(=O)O2)cc1OC (stereo not given) | -33.9% | 15.7% | -23.4% |  | 2.85% | 3.95%
24 | Nc1ccc2nnn(OC3CCCC3)c2c1 | 40.2% | 13.9% | 3.55% |  | 0.4% | -4.05%
25 | CC(C)OC(=S)Nc1ccc(Cl)c(COC(C)(C)C)c1 | -5.8% | -16.2% | -4.65% |  | -7.4% | -10.1%
26 | COC(=O)Cc1ccccc1C(c1ccccc1)c1ccccc1 | -1.85% | -0.4% | 9.7% |  | -0.65% | 13.8%
27 | CCc1ccc(N=Nc2ccc(Br)cc2)cc1 | 8.85% | -18% | -4.95% |  | -10.3% | 2.85%
28 | CS(=O)(=O)OCC(CCl)(CCl)CCl | -4.5% | 0.55% | 0.15% |  | -0.8% | -3.45%
29 | O=C(c1ccccc1)N1C2C3CC(OCc4ccccc4)(OCc4ccccc4)C(O3)C21 (stereo not given) | -8.35% | -3.3% | -16.4% |  | -9.95% | 16.8%
30 | Nc1[nH]c(=O)nc2c1ncn2C1OC(CO)C(O)C1O (stereo not given) | -10.3% | -27.6% | -12.3% |  | -10.2% | -4.25%
31 | CCOC1=C(C#N)C(=O)NC2OC(CO)C(O)C2O1 (stereo not given) | 11.4% | 5.45% | 11.6% |  | 15.8% | 17.9%
32 | COc1ccc([N+](=O)[O-])cc1NC(=S)NC(=O)c1cccc(Br)c1 | -8.6% | 4.2% | -0.1% |  | 1.55% | 3.7%
33 | CC(=O)Nc1cc(C)c(C)cc1NC(C)=O | -23.9% | -16.6% | -8.35% |  | -7.4% | -5.1%
34 | Clc1ccc(C(n2cc(Br)cn2)n2cc(Br)cn2)cc1 | 89.6% (active) | 90.8% (active) | 90.7% (active) |  | 87.5% (active) | 91% (active)
35 | CC1(C)C=Cc2c(cc(O)c3c(=O)c4cc(Cl)ccc4[nH]c23)O1 | -14.2% | -42.4% | -14.8% |  | -12.1% | -15%
36 | CNC(=O)C1CCCN1C(=O)C(Cc1cnc[nH]1)NC(=O)C1CCC(=O)N1 (stereo not given) | -21.2% | -13.9% | -11.6% |  | -16.8% | -14.1%
37 | CCCC(C)OC(=O)CC(c1ccccc1)N1CCCCC1 (stereo not given) | 41.7% | -10.1% | 23.4% |  | 26.5% | 40.2%
38 | O=[N+]([O-])c1sc2ccccc2c1Br | 98% (active) | 98.7% (active) | 98.8% (active) |  | 98.7% (active) | 99.1% (active)
39 | CC(=O)OCC1OC(OCC(OC(C)=O)C(OC(C)=O)C(OC(C)=O)c2cnn(-c3ccccc3)n2)C(OC(C)=O)C(OC(C)=O)C1OC(C)=O (stereo not given) | 1.35% | 0.2% | 2.65% |  | 6.5% | 12.4%
40 | CN(C)NC(=O)Oc1ccc(Cl)cc1 | -0.25% | -0.35% |  | -4.55% | 2.75% | -33.3%
